Laboratory results as given in publication PMC5540273 (PLoS ONE, 2017).

test system: NEK9; details: concentration: 1 μM, replicates: in singlicate; n = 1
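Note: KINOMEscan kinase panel screen.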

SMILES	%Inh
Cc1ccc(C(=O)N2CC[C@@H](O)C2)cc1-n1c(C)cc(OCc2ccc(F)cc2F)c(Br)c1=O	0%
Cl.c1ccc(-c2ccc3c(Nc4ccc5[nH]ccc5c4)ccnc3c2)nc1 [GW440138]	0%
CCc1ccc(-c2ccc3c(c2)-c2c(cnn2C)S(=O)(=O)N3C)cc1	0%
COc1ccc(Nc2nccc(NCCNC(=O)c3cc4ccccc4s3)n2)cc1 [GSK1379896]	21%
Nc1ncc(-c2ccc3nccc(-c4ccncc4)c3c2)cc1S(=O)(=O)N1CCOCC1 [GSK1627798]	2%
O=C(Nc1n[nH]c2cc(-c3ccoc3)ccc12)C1CC1 [SB-738481]	0%

test system: T1, NIK; details: concentration: 1 μM, replicates: in singlicate; n = 1
T1 construct: gene MAP3K14

SMILES	%Inh
O=C(O)C(F)(F)F.O=C(O)C(F)(F)F.O=c1[nH]ccc2nc(N[C@@H]3CCCNC3)nc(Nc3ccc(S(=O)(=O)N4CCOCC4)cc3)c12 [GSK2177277]	87%
COc1cc(Nc2nccc(N3CCC(NC(=O)c4cc5ccccc5s4)C3)n2)cc(OC)c1OC (centres unmarked) [GSK1379760]	4%
CN1CCN(Cc2cccc(-c3ccc4c(Nc5ccc(Oc6ccccc6)cc5)ccnc4c3)c2)CC1 [GW578342]	24%
Fc1ccc(-c2ncn(C3CCNCC3)c2-c2ccnc(Oc3ccc(-c4ccccc4)cc3)n2)cc1 [SB-245391]	31%
Cc1ccc(S(=O)(=O)Nc2ccc(Nc3nccc(Nc4cccc5[nH]ncc45)n3)cc2)cc1 [GSK581271]	0%
COC(=O)Nc1nc2ccc(Oc3ccc(NC(=O)Nc4cc(C(F)(F)F)ccc4F)cc3)cc2n1C.Cl [GW692089]	27%
O=C(Nc1n[nH]c2nc(-c3ccc(O)cc3)ccc12)C1CC1 [SB-710363]	2%
CNC(=O)c1ccccc1Nc1nc(Nc2ccc(N3CCOCC3)cc2)ncc1Cl.Cl [GSK1576028]	36%
Cl.NC(=O)c1cccc(Nc2nccc(Nc3ccc(Oc4c(Cl)cccc4Cl)c(Cl)c3)n2)c1 [GW659009]	14%
COc1cc(Nc2nccc(-c3c(-c4cccc(NC(=O)c5c(F)cccc5F)c4)nn4ccccc34)n2)cc(OC)c1OC [GSK323521]	19%
Cn1cc(-c2ccc3c(c2)CCN3C(=O)Cc2cccc(F)c2)c2c(N)ncnc21 [GSK2603358]	23%
Cc1cccc(Nc2nc(N[C@H]3CCNC3)ncc2C(N)=O)c1.Cl [GSK2197149]	20%
c1ccc(-c2n[nH]cc2Nc2ccnc3ccccc23)nc1 [GW694077]	19%
CN(C)Cc1ccc(-c2ccc3c(Nc4ccc(Oc5ccccn5)cc4)ccnc3c2)o1 [GW567148]	12%
CCS(=O)(=O)c1ccc(OC)c(Nc2nccc(-c3c(-c4cccc(NC(=O)c5c(F)cccc5F)c4)nn4ncccc34)n2)c1 [GSK326180]	6%
COc1cccc(C2=C(Nc3ccc(Cl)c(C(=O)O)c3)C(=O)NC2=O)c1 [SB-390769]	21%
COc1cccc(NC(=O)NC2CCN(c3ccnc(Nc4cc(OC)c(OC)c(OC)c4)n3)C2)c1 (centres unmarked) [GSK1379763]	6%
Cc1ccc(C)c(NC(=O)NC2CCN(c3ccnc(Nc4ccc(F)cc4)n3)C2)c1 (centres unmarked) [GSK1379720]	22%
Cc1ccc(F)c(C(=O)Nc2cccc(-c3nn4ccccc4c3-c3ccnc(Nc4cccc(F)c4)n3)c2)c1F [GSK361061]	5%
Cc1occc1-c1ncc(OC[C@@H](N)Cc2c[nH]c3ccccc23)cc1-c1ccc2[nH]nc(C)c2c1.O=C(O)C(F)(F)F [GSK682037]	78%
COc1ccc(Nc2nccc(N3CCC(NC(=O)Nc4cccc(OC)c4)C3)n2)cc1 (centres unmarked) [GSK1379742]	7%
CC(=O)N1CCN(c2ccc(Nc3nccc(-c4sc(C(C)C)nc4-c4cccc(NS(=O)(=O)c5cccc(Cl)c5)c4)n3)cn2)CC1 [GSK1660437]	17%
Nc1ncnc2c1nc(-c1ccccc1)n2-c1ccccc1 [SKF-97293]	34%
O=C(NC1CCN(c2ccnc(Nc3ccc(F)cc3)n2)C1)c1cc2ccccc2s1 (centres unmarked) [GSK1379716]	42%
COc1cccc(C(=O)Nc2cccc(Oc3ccc4nc(NC(=O)C5CC5)cn4n3)c2)c1	0%
Cl.Cl.NCC(C(=O)Nc1cc(Br)c(-c2ccnc3[nH]ccc23)s1)c1ccccc1 (centres unmarked) [GSK1269851]	8%
